For orientation: AC50 means the concentration giving half of the maximal activity seen.

In PubChem BioAssay (EPA / NIEHS) one finds outcome and AC50 data, which are given here for six molecules.

Inconclusive results are not listed. Activity calls are given as the source filed them. Rule for the calls, unless noted: active = hit-call score of the fitted dose curve at least 0.9, where 1 is the maximum; inactive = score below 0.9.

Assay [1] deals with Retinoic acid receptor alpha (Homo sapiens) (UniProt P10276). The assay can be described thus: ATG_DR5_RAR_CIS: Attagene CIS-FACTORIAL HepG2 Assay for human Retinoic Acid Receptor Alpha (RARE), DR5 submotif (AID 2282934). Particulars: HepG2 Attagene cis-factorial RARE DR5 reporter, mRNA; actives raise or lower the signal. The procedure, abridged: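 Read-out: DR5-driven reporter transcript measured by RT-PCR, 6-FAM primer extension, HpaI digest and capillary electrophoresis. Human HepG2 liver cells carry transiently transfected cis-element reporter constructs; dosing lasts 24 h. Gain or loss of signal fitted against DMSO baseline.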

Assay [2] in a line: ATG_GRE_CIS: Attagene CIS-FACTORIAL HepG2 Assay for human Glucocorticoid Response Elements (GRE) (AID 2282947). As to conditions: HepG2 GRE cis-reporter, Attagene multiplex mRNA; actives raise or lower the signal. An outline of the steps:
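Read-out: fluorescent reporter-transcript fragments separated by capillary electrophoresis after RT-PCR. Transiently transfected HepG2 cells carrying cis-element-driven reporter units were dosed for 24 h; gain or loss of signal fitted against DMSO control.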

A short description of assay [3]: ATG_PBREM_CIS: Attagene CIS-FACTORIAL HepG2 Assay for human Phenobarbital-responsive Enhancer Module (PBREM) (AID 2282955). As to conditions: HepG2 PBREM cis-reporter, Attagene multiplexed transcription; actives raise or lower the signal. An outline of the steps:
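Fluorescence of labelled reporter cDNA fragments, resolved by capillary electrophoresis, gives mRNA induction in transfected HepG2 cells treated for 24 h; DMSO serves as negative control and baseline.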

Assay [4] in a line: ATG_RORE_CIS: Attagene CIS-FACTORIAL HepG2 Assay for human RAR-related Orphan Receptor Element (RORE) (AID 2282959). Particulars: HepG2 Attagene cis-factorial RORE reporter, mRNA; actives raise or lower the signal. An outline of the steps:
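Cells were HepG2 carrying transfected cis-regulated reporter constructs, dosed for 24 hours. Total RNA was reverse-transcribed and reporter cDNA amplified, fluorescently labeled and sized by capillary electrophoresis. Activity was fitted bidirectionally relative to DMSO.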

Assay [5] is described as follows: ATG_SREBP_CIS: Attagene CIS-FACTORIAL HepG2 Assay for human Sterol Regulatory Element Binding (SREBP) (AID 2282962). Particulars: HepG2 Attagene cis-factorial SREBP reporter, mRNA; actives raise or lower the signal. The procedure, abridged: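 Readout: fluorescent reporter-transcript peaks resolved by capillary electrophoresis after RT-PCR. Cells were human HepG2 carrying transfected cis-promoter reporter constructs, dosed for 24 h. Gain or loss of signal was fitted against DMSO controls.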

The target in assay [6] is Hepatocyte nuclear factor 4-alpha (Homo sapiens) (UniProt P41235). Kind of assay: ATG_HNF4a_TRANS: Attagene TRANS-FACTORIAL HepG2 Assay for human Hepatocyte Nuclear Factor 4 alpha (HNF4a) (AID 2282982; active = hit-call score of the fitted dose curve at least 0.9, where 1 is the maximum). As to conditions: HepG2 HNF4a transactivation reporter, mRNA readout. The procedure, abridged:
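Transient MRTU transfection of HepG2, 24 h dosing. Readout: reporter mRNA via RT-PCR + capillary electrophoresis, fluorescence; activity fit upward relative to DMSO control.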

A short description of assay [7]: ATG_M_32_TRANS: Attagene TRANS-FACTORIAL HepG2 Assay for M32 Transcription Factor (Internal Marker) (AID 2282984; active = hit-call score of the fitted dose curve at least 0.9, where 1 is the maximum;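 note: transcript level of a background control reporter unit measured by RT-PCR and capillary electrophoresis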). As to conditions: HepG2 Attagene TRANS M32 internal marker reporter. The procedure, abridged:
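Read-out: fluorescent reporter cDNA fragments resolved by capillary electrophoresis after RT-PCR of total RNA. Transfected HepG2 cells were exposed to chemical for 24 h. Activity scored in the positive direction relative to DMSO.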

Assay [8] in a line: ATG_NFI_CIS: Attagene CIS-FACTORIAL HepG2 Assay for human Nuclear Factor I (NFI) (AID 2282989). As to conditions: HepG2 cis-regulatory reporter, NFI response element transcription; actives raise or lower the signal. An outline of the steps:
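Reporter transcripts were measured by RT-PCR with fluorescent primer extension and capillary electrophoresis 24 h post-treatment. HepG2 cells carried transiently transfected cis-regulated reporter constructs reporting endogenous factor activity; gain or loss fitted against DMSO baseline.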

Assay [9] in a line: ATG_NF_kB_CIS: Attagene CIS-FACTORIAL HepG2 Assay for human Nuclear Factor Kappa B (NF-kB) (AID 2282991). As to conditions: HepG2 Attagene cis-factorial NF-kB reporter mRNA; actives raise or lower the signal. The procedure, abridged: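 Endogenous transcription factor activity in HepG2 was captured via cis-regulated reporter constructs; after 24 h dosing, reporter mRNA was reverse-transcribed, amplified, fluorescently labelled and sized by capillary electrophoresis, with activity fitted bidirectionally relative to DMSO.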

Assay [10] concerns the target human Peroxisome Proliferator-activated Receptor alpha (PPARa), PPARA (gene 5465) (UniProt Q07869). The assay can be described thus: ATG_PPARa_TRANS: Attagene TRANS-FACTORIAL HepG2 Assay for human Peroxisome Proliferator-activated Receptor alpha (PPARa) (AID 2283001; active = hit-call score of the fitted dose curve at least 0.9, where 1 is the maximum;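 for AC50: potency for gain of reporter signal over DMSO so agonist or activator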). An outline of the steps: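 Transient HepG2 transfection, GAL4-UAS reporters, NR-Gal4 chimeras; 24 h compound exposure. Readout: reporter transcripts by RT-PCR, 6-FAM primer extension, HpaI digest, capillary electrophoresis. Positive direction vs DMSO baseline.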

In assay [11] the target is human Retinoid X Receptor beta (RXRb), RXRB (gene 6257) (UniProt P28702). Kind of assay: ATG_RXRb_TRANS: Attagene TRANS-FACTORIAL HepG2 Assay for human Retinoid X Receptor beta (RXRb) (AID 2283013; active = hit-call score of the fitted dose curve at least 0.9, where 1 is the maximum). The procedure, abridged:
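After a 24 h incubation with test chemical, transfected HepG2 cells carrying NR-Gal4 fusions and GAL4-UAS reporter transcription units yield RNA whose reporter cDNA is FAM-labelled, HpaI-cut and sized by capillary electrophoresis; increases over DMSO are scored.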

A short description of assay [12]: TOX21_p53_BLA_p2_viability: Viability Assessment in the Tox21 HCT-116 p53 Agonism Beta-lactamase Assay, Phase 2 (AID 2283591; active = hit-call score of the fitted dose curve at least 0.9, where 1 is the maximum;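 note: compound exposure lasted 16 h at 37 °C; actives lower the ATP signal meaning cytotoxicity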). An outline of the steps:
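HCT116 p53-bla cells, 4000/well, dosed after 5 h plating (217-fold dilution of DMSO stocks) and incubated 16 h at 37C. Viability taken as cellular ATP by CellTiter-Glo luminescence after 30 min RT; signal loss marks cytotoxicity.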

The target of assay [13] is Cellular tumor antigen p53 (Homo sapiens) (UniProt P04637). The assay can be described thus: TOX21_p53_BLA_p2_ratio: Tox21 HCT-116 p53 Agonism Beta-lactamase Assay, Ratio, Phase 2 (AID 2283592; active = hit-call score of the fitted dose curve at least 0.9, where 1 is the maximum). The procedure, abridged: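 DMSO-normalized, positive-direction endpoint derived from the 460 nm/530 nm FRET ratio in HCT116 p53 beta-lactamase reporter cells exposed 16 h at 37C and loaded with CCF4-AM for 2 h.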

Assay [14] shares this target. Kind of assay: TOX21_p53_BLA_p5_ratio: Tox21 HCT-116 p53 Agonism Beta-lactamase Assay, Ratio, Phase 5 (AID 2283599; active = hit-call score of the fitted dose curve at least 0.9, where 1 is the maximum). An outline of the steps:
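HCT-116 p53-bla cells (4000/well) plated 5 h, dosed with compound (217-fold DMSO dilution) for 16 h at 37 C; CCF4-AM substrate 2 h at room temperature. Activity is the 460/530 nm emission ratio (405 nm excitation), fitted in gain-of-signal direction versus DMSO.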

Assay [15] has the same target. Kind of assay: TOX21_p53_BLA_p4_ratio: Tox21 HCT-116 p53 Agonism Beta-lactamase Assay, Ratio, Phase 4 (AID 2283601; active = hit-call score of the fitted dose curve at least 0.9, where 1 is the maximum). An outline of the steps: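 HCT-116 p53 beta-lactamase reporter cells (4000/well) preincubated 5 h, then compound (217-fold dilution of DMSO stock) for 16 h at 37C. CCF4-AM substrate added 2 h at room temperature; 460/530 nm emission ratio fitted upward versus DMSO.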

Assay [16] is described as follows: ATG_FoxO_CIS: Attagene CIS-FACTORIAL HepG2 Assay for human Forkhead box O (FoxO) (AID 2282943). As to conditions: HepG2 Attagene cis-reporter, FoxO element, mRNA; actives raise or lower the signal. An outline of the steps: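 Read-out: fluorescence of 6-FAM-labelled reporter cDNA fragments resolved by capillary electrophoresis. Transiently transfected HepG2 cells were dosed for 24 h; activity fitted in both directions relative to DMSO controls.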

Assay [17] deals with Cellular tumor antigen p53 (Homo sapiens) (UniProt P04637). Kind of assay: TOX21_p53_BLA_p3_ratio: Tox21 HCT-116 p53 Agonism Beta-lactamase Assay, Ratio, Phase 3 (AID 2283596; active = hit-call score of the fitted dose curve at least 0.9, where 1 is the maximum). An outline of the steps:
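Cells were seeded at 4000/well, rested 5 h at 37C, then dosed with DMSO compound solutions (217-fold dilution) for 16 h. CCF4-AM substrate was loaded for 2 h at room temperature, and the 460/530 nm emission ratio was fitted for gain of signal versus DMSO.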

Assay [18] is described as follows: TOX21_p53_BLA_p5_viability: Viability Assessment in the Tox21 HCT-116 p53 Agonism Beta-lactamase Assay, Phase 5 (AID 2283600; active = hit-call score of the fitted dose curve at least 0.9, where 1 is the maximum). The procedure, abridged: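 Here cell health was gauged by ATP levels in wells holding 4000 cells, each treated 16 h with DMSO-delivered compounds at 217-fold dilution; reduced luminescence marked toxicity.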
In assay [19] the target is Hepatocyte nuclear factor 3-beta (Homo sapiens) (UniProt Q9Y261). The assay can be described thus: ATG_FoxA2_CIS: Attagene CIS-FACTORIAL HepG2 Assay for human Forkhead box A2 (FOXA2) (AID 2282942). Particulars: HepG2 cis-reporter transcription factor activity, 24 h; actives raise or lower the signal. The procedure, abridged:
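Endogenous transcription factor activity was read in HepG2 cells carrying transiently transfected cis-promoter reporter units. After 24 h dosing, reporter mRNA was quantified by RT-PCR and capillary electrophoresis, and values fitted bidirectionally versus DMSO.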

Assay [20] is described as follows: TOX21_p53_BLA_p3_viability: Viability Assessment in the Tox21 HCT-116 p53 Agonism Beta-lactamase Assay, Phase 3 (AID 2283593; active = hit-call score of the fitted dose curve at least 0.9, where 1 is the maximum;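 note: cells exposed to compound for 16 h before reading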). An outline of the steps:
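HCT116 cells, 4000/well, dosed 5 h after plating by pin transfer (217-fold dilution from DMSO stock) and incubated 16 h at 37C, 5% CO2. Viability read as ATP luminescence with CellTiter-Glo after 30 min at room temperature.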

Sequence of Retinoic acid receptor alpha (Homo sapiens) (P10276 whole entry, looked up): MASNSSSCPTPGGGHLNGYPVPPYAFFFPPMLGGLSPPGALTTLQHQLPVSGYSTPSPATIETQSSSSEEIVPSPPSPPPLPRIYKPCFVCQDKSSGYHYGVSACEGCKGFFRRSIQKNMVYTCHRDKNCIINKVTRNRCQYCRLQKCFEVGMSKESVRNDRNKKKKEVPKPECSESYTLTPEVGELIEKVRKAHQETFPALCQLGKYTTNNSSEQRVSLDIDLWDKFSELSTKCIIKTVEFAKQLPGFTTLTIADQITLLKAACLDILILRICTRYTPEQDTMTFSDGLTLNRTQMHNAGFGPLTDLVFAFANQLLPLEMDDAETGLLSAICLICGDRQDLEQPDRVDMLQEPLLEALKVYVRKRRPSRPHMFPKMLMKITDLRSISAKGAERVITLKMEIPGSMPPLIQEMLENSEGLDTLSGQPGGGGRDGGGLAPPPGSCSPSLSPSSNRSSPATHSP
Sequence of human Retinoid X Receptor beta (RXRb), RXRB (gene 6257) (P28702 whole entry, looked up, the tested form may be a part): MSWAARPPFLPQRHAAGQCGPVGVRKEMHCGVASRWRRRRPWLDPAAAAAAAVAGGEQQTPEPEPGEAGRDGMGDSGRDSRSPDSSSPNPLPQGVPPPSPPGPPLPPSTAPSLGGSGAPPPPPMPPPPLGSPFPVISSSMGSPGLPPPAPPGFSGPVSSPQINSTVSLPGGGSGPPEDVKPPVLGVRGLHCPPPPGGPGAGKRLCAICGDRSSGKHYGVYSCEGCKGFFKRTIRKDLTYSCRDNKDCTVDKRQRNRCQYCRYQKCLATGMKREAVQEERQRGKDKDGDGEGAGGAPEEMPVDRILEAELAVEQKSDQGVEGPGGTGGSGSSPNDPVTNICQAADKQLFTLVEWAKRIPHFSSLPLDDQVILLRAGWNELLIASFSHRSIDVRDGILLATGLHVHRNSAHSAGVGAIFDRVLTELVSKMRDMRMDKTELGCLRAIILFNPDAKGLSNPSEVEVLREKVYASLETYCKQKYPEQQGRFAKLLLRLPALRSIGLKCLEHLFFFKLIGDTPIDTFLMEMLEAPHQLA
Sequence of Cellular tumor antigen p53 (Homo sapiens) (P04637 whole entry, looked up): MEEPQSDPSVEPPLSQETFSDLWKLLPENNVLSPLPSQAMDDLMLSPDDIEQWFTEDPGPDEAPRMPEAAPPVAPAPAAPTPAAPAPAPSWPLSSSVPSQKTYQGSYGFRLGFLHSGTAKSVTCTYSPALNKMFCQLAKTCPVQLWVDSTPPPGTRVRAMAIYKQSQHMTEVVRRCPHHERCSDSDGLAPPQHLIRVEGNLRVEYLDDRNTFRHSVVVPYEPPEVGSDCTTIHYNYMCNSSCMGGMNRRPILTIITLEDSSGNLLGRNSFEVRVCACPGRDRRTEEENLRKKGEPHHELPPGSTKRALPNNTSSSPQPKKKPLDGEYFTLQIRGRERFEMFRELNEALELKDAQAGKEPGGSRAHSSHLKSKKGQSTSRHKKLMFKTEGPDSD
Sequence of Hepatocyte nuclear factor 4-alpha (Homo sapiens) (P41235 whole entry, looked up): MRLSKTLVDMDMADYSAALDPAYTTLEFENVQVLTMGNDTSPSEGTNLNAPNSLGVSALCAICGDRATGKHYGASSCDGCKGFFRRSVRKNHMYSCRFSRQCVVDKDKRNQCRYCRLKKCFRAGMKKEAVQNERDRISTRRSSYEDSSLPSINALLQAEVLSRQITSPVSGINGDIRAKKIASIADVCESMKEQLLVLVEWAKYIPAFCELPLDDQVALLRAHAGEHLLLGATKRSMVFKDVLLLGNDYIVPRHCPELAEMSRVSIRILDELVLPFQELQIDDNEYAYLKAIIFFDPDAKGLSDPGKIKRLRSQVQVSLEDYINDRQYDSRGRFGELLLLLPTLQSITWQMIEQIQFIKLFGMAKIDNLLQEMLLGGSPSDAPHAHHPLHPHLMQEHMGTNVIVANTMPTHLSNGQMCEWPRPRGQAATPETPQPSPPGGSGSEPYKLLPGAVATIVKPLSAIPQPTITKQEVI
Sequence of Hepatocyte nuclear factor 3-beta (Homo sapiens) (Q9Y261 whole entry, looked up): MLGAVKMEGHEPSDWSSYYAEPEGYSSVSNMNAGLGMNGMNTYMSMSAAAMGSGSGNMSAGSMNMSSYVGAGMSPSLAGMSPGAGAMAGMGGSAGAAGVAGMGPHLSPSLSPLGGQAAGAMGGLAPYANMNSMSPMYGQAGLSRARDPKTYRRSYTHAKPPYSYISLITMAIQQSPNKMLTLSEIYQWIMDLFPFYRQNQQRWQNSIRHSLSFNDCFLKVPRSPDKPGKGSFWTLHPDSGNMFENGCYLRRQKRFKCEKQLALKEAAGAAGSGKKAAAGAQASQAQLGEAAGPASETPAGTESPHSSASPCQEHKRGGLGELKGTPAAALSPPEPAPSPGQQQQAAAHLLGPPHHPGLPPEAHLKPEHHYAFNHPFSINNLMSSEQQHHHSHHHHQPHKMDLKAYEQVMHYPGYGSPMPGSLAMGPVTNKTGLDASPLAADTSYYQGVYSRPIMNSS
Sequence of human Peroxisome Proliferator-activated Receptor alpha (PPARa), PPARA (gene 5465) (Q07869 whole entry, looked up, the tested form may be a part): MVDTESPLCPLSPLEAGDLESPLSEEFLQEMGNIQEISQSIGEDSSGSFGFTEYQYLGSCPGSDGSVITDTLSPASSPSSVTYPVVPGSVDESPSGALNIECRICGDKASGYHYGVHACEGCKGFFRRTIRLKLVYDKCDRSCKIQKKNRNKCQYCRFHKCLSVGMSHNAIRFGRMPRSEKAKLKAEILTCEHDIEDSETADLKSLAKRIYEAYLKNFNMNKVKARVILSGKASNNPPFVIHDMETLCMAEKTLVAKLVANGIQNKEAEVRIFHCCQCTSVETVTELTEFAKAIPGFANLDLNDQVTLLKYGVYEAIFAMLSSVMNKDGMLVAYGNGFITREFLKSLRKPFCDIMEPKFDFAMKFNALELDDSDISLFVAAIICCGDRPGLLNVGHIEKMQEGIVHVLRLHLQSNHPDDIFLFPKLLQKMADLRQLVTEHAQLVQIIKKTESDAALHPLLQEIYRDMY

Take `CCCCCC1CCCC(=O)O1` (configuration not stated): the outcome in assay [1], in assay [2], in [3], in assay [4], in [5] and in assay [6] was inactive. In addition, the outcome in assay [7], in [8], in [9], in assay [10], in [11] and in [12] was inactive. In addition, the result in assay [13], in assay [14] and in assay [15] was inactive.

On to `CCCCOC(=O)COc1ccc(Cl)cc1Cl`, for which the molecule was classed as inactive in assay [1], in [16], in [3], in assay [6], in [7] and in assay [9]. In addition, the call in assay [11], in assay [12], in assay [13], in [17], in [14] and in assay [18] was inactive. In addition, the result in [15] was inactive.

As to `O=[N+]([O-])c1ccc2nc[nH]c2c1`, the molecule was classed as inactive in assay [19], in [16], in assay [3], in assay [8] and in assay [9].

Consider `c1cc[c]([Bi]([c]2ccccc2)[c]2ccccc2)cc1`, for which the call in assay [19], in [16], in assay [2], in [3], in [4] and in [5] was inactive. Also, the outcome in assay [6], in assay [8] and in assay [9] was inactive. For the same molecule, the AC50 in assay [11] was 7.42 µM (active).

With `CCCCCCC(O)CCCCCCCCCCC(=O)OC` (configuration not stated), the result in [1], in assay [19], in [16], in assay [2], in assay [3] and in assay [5] was inactive. Moreover, the result in [6], in [7], in [8], in assay [9], in [12] and in assay [13] was inactive. Besides, the outcome in assay [20], in assay [14], in [18] and in assay [15] was inactive. Also, the AC50 was 21.8 µM (active) in assay [4], 7.36 µM (active) in assay [10] and 53.5 µM (active) in assay [11].

Turning to `CC(C)=CCOC(=O)c1ccccc1`, the call in [1], in [19], in assay [2], in assay [4], in [5] and in assay [7] was inactive. In addition, the result in assay [8], in assay [9], in assay [11], in assay [12], in [13] and in [20] was inactive. Further, the outcome in [14], in [18] and in assay [15] was inactive.
